Results taken from PubChem BioAssay AID568 (Sanford-Burnham Center for Chemical Genomics, 2006).
Out of some 83,000 compounds screened, fewer than 10 were called active. No rule for the calls is given here. A selection follows. Entries with a potency or affinity are not part of this list.

What follows are compounds tested against Heat shock cognate 71 kDa protein (Homo sapiens) (UniProt P11142) (assay: small molecules displacing fluorescent ligand from Hsc70 – biochemical, fluorescence polarization, primary screen (AID 568)). Settings: mP, at 20 µM, stronger effect = higher value.
Sequence of Heat shock cognate 71 kDa protein (Homo sapiens) (P11142 whole entry, looked up): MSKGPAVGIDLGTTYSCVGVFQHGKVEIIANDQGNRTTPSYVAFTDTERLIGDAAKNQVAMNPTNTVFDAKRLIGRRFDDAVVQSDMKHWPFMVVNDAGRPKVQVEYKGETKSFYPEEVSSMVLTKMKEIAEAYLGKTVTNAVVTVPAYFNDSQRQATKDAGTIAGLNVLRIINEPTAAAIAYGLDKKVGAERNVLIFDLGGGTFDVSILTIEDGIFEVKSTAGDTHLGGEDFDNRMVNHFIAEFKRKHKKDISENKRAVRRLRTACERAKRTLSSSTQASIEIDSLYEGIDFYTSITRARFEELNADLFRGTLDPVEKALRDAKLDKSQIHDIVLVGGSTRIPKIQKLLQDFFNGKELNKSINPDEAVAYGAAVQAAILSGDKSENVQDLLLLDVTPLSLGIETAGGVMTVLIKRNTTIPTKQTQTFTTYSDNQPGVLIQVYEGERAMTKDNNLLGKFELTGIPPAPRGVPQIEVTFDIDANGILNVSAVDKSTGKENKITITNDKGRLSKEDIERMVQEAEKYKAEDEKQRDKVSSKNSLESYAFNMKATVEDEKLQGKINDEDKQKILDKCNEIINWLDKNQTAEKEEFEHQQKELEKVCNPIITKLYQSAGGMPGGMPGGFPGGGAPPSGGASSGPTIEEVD
Sequence of Heat shock cognate 71 kDa protein (Homo sapiens) (P11142 whole entry, looked up): as above

displacement, inactive:
COc1ccc(S(=O)(=O)NCC2CCC(C(=O)N3CCC4(CC3)OCCO4)CC2)cc1 (stereo not drawn) -1.2%, CC1CCN(c2nc(-c3ccccc3)c(C#N)c(=O)[nH]2)CC1 -1.1%, C=CCn1c(O)c(C(CC)=Nc2ccccc2NC(=O)CC)c(=O)[nH]c1=O 0%, NC(=O)CSc1nnc(CCc2nc3ccccc3[nH]2)n1-c1ccccc1 -0.4%, COC(=O)c1ccc(Nc2nc(C)cc(=O)[nH]2)cc1 -5.8%, Cc1occc1C(=O)Nc1cc(C(C)(C)C)on1 -3.1%, CCn1c(=O)n(CC)c2cc(S(=O)(=O)Nc3ccccc3C)c(C)cc21 0.5%, CCOC(=O)N1CCN(C(=O)c2ccc(N3C(=O)c4ccccc4C3=O)cc2)CC1 -0.7%, O=C1OCC(Cn2c3ccccc3c3ccccc32)O1 (stereo not drawn) 4.8%, O=C(CN1C(=O)c2cccc3cccc1c23)N1CCN(Cc2ccc3c(c2)OCO3)CC1 -5.5%, CC(C)C(=O)Nc1cc(=O)[nH]c2ncnn12 -7.6%, CCN1C(=O)Cc2cc(S(=O)(=O)N3CCOCC3)ccc21 7%, N#Cc1cn(CC(=O)N2CCCC2)c2ccccc12 -2.4%, Clc1ccc(OCCn2cnc3ccccc32)c(Cl)c1 -4%, CCC(CC)C(=O)NCc1ccccc1Cl 0.3%, Cc1ccc(S(=O)(=O)/N=C2/C=C(C3C(=O)CC(C)(C)CC3=O)C(=O)c3ccccc32)cc1 4%, Cc1ccc(C(=O)COc2nc(C)cc(C)c2C#N)cc1 3.2%, Cc1cc(=O)n2nc(N3CCCC(C(=O)NCCCN4CCc5ccccc5C4)C3)sc2n1 (stereo not drawn) 3%, CC(C)OC(=O)C1CC=CCC1C(=O)Nc1ccc(Cl)cc1 (stereo not drawn) 0.4%, CCc1nnc(NC(=O)CSc2nnnn2C)s1 -1.1%, CC(C)CCNC(=O)c1ccc2c(c1)ncn2C1CCCCC1 0.7%, Oc1ccccc1CNCCCNCc1ccccc1O -1.3%, COc1ccccc1N1C(=O)CC(Sc2nc(C)cc(C)n2)C1=O (stereo not drawn) 0.9%, COC(=O)c1ccc(NC(=O)CCN2CCN(CCC(=O)Nc3ccc(C(=O)OC)cc3)CC2)cc1 2.6%, Cc1cc(C)c2c(N)c(S(=O)(=O)Cc3ccccc3)sc2n1 3.8%, O=C(O)CCN1C(=O)C2CCCCC2C1=O (stereo not drawn) -0.4%, Cc1ccc(OCC2Cn3c(nc4c3c(=O)n(C)c(=O)n4C)O2)cc1 (stereo not drawn) 1.1%, COc1ccc(OC)c(-n2nnnc2SCC(=O)O)c1 4.6%, CCC(=O)N(Cc1cc2ccccc2[nH]c1=O)C(C)C 7%, Cc1ccc2c(c1)NCC(C(=O)NCc1ccccc1)O2 (stereo not drawn) 1.6%, CCc1cccc(NS(=O)(=O)c2ccc3c(c2)oc(=O)n3C)c1 1.5%, CC1(c2ccc(OC(F)F)cc2)NC(=O)N(CC(=O)Nc2ccc3c(c2)OCO3)C1=O (stereo not drawn) -2.6%, Cc1cccc(C)c1NC(=O)NC1(C(=O)NCCCN2CCOCC2)CCCCC1 -2.5%, Cc1noc(C)c1COC(=O)CCCc1nc2ccccc2s1 0.6%, COc1ccc(C(=O)Nc2ccc3oc(-c4cccc(F)c4)nc3c2)cc1OC 2.4%, Cc1ccc(/C=N/NC(=O)CC2N=C(Cc3ccccc3)NNC2=O)cc1 (stereo not drawn) -1.6%, CN1C(=S)SC(/[N+]([O-])=C\c2ccco2)C1(C)C (stereo not drawn) -8.3%, CCOC(=O)c1sc(NC(=O)C2CCCO2)c(C(=O)OC)c1C (stereo not drawn) 2.1%, Cc1ccc(-c2cc3nc(C)cc(NCc4ccco4)n3n2)cc1 -12.6%, CCOC(=O)N1CCC(N2C(=O)c3ccccc3C2Nc2ccc(Cl)cn2)CC1 (stereo not drawn) 0%, CCC(=O)N1CCc2cc(Br)cc(S(=O)(=O)NCC3CCCO3)c21 (stereo not drawn) 5.2%, COc1ccc(-c2nnc3sc(CCN4C(=O)c5ccccc5C4=O)nn23)cc1 -0.6%, O=C(N1CCN(c2ccccc2)CC1)C(F)(F)C(F)(F)F 8.8%, CCOC(=O)CCSCC(=O)Nc1cc(C)on1 4.3%, Cc1ccc(NCc2nnc(SCC(=O)OC3CCCCC3)o2)c(C)c1 -6.7%, CCN1CCN(C(=O)c2sc3nc(C)nc(N4CCC(C)CC4)c3c2C)CC1 -3.6%, CN(c1ccccc1)C(c1ccc(F)cc1)c1nnnn1C1CCCC1 (stereo not drawn) -4.6%, CCOC(=O)c1ccc(COC(=O)CNC(=O)CNC(=O)c2ccc(OC)cc2)o1 -3.7%, CC(C)C(c1nnnn1Cc1ccc(F)cc1)N1CCSCC1 (stereo not drawn) -2.2%, COc1ccc(CCN2CNc3c(c(=O)n(C)c(=O)n3C)C2)cc1 0.1%, O=C(CSc1nnc(-c2ccncc2)n1CC1CCCO1)NCc1ccccc1 (stereo not drawn) -0.2%, O=C(Nc1ccc(N2CCOCC2)cc1)c1cccc(S(=O)(=O)N2CCC(Cc3ccccc3)CC2)c1 -1.4%, Cc1ccc(OCC(=O)Nc2cc(-c3nn4c(C)nnc4s3)ccc2C)cc1 4.5%, Clc1ccc(/C=N/c2c(-c3ccco3)nc3ccccn23)cc1 3.7%, CC(NC(=O)c1ccc(CS(=O)(=O)c2cccc(C(F)(F)F)c2)o1)c1ccc2c(c1)OCCO2 (stereo not drawn) -1.8%, COc1ccc(C(=O)Oc2cccnc2)cc1 -4.3%, Cc1ccc(C)c2c1[nH]c1ccccc12 1.5%, CC(C)Cc1cc(C(=O)N2N=C(C(F)F)CC2(O)C(F)F)c2ccccc2n1 (stereo not drawn) 1.5%, COc1cc2cc(C(c3nnnn3C3CCCC3)N3CCCCCC3)c(=O)[nH]c2cc1OC (stereo not drawn) -5%, COCCN1C(=O)c2ccccc2C(C(=O)NCCN(C)C)C1c1ccc(F)cc1 (stereo not drawn) -4.9%, CCCCn1c(=O)n(CC(=O)Nc2ccc(C)c(Cl)c2)c(=O)c2c1ncn2Cc1ccco1 -21.2%, CCOc1ccc(CC(C(=O)NN)C(=O)NN)cc1CN(C)C 2.3%, COc1ccc(Br)cc1CNC(=O)C1CCCN(S(C)(=O)=O)C1 (stereo not drawn) -2%, OC(COc1ccc2c(c1)OCO2)CN1CCc2ccccc2C1 (stereo not drawn) 1.3%, COCCNC(=O)C(c1ccc(C)o1)N(Cc1ccco1)C(=O)c1snc(C(N)=O)c1N (stereo not drawn) 5.3%, CC1=CN2C(=NC(=O)CC2(C)C(=O)N(CC(=O)NC2CCCC2)c2ccccc2C)C=C1 (stereo not drawn) -1.4%, CC(=O)OCCn1c(Br)nc2c1c(=O)[nH]c(=O)n2C 4.4%, Cc1nc2c(C(=O)N3CCCCC3)cnn2c(C)c1Cc1ccccc1F 2.6%, COC(=O)[C@H](Cc1ccccc1)NC(=O)N1CCC(C)CC1 -1.3%, CN1CCN(S(=O)(=O)c2ccc(N3CCN(S(=O)(=O)/C=C/c4ccccc4)CC3)nc2)CC1 -5.3%, Cn1cnnc1SCCC(=O)Nc1ccc(Cl)cc1 4.9%, CC1CCCCC1NC(=O)Cn1ncc2ccccc21 (stereo not drawn) -0.3%, CCC(Sc1nc2n[nH]c(C)c2c(=N)n1-c1cccc(Cl)c1C)C(=O)N(CC)CC (stereo not drawn) -7.7%, Cc1ccc(-c2noc(C3CCCN(C(=O)c4ccccc4)C3)n2)o1 (stereo not drawn) 1.4%, CCc1ccc2nc(NC3=NCN(CCOC)CN3)nc(C)c2c1 0.7%, Cc1ccc(N2CN=C(c3ccccc3)NC2=S)cc1 -3.8%, CCOC(=O)c1ccc(NC(=O)CSc2nc(C)cc(=O)[nH]2)cc1 -2.1%, O=C(NC1CCCCCCC1)c1ccco1 -2.6%, Cc1c(/C=C/C(=O)c2cccs2)cnn1C 0.7%, CCOc1cccc(C(=O)Nc2ccc(N(CC)CC)cc2)c1 -1.7%, O=C1c2ccsc2SCCN1Cc1ccc(Cl)cc1 3.5%, Nc1ccccc1SCc1cn2cccnc2n1 -0.9%, CC(C)[C@H](NC(=O)OC(C)(C)C)c1nnc(SCc2cccc(F)c2)o1 6.2%, CC(C)(C)c1ccc(-c2nnc(SCCN3C(=O)c4ccccc4C3=O)o2)cc1 -4.1%, CCCn1nnc(NC(=O)c2ccccc2Br)n1 -4.1%, Cc1ccc2nc(NC(=O)c3cccs3)sc2c1 1.4%, Cc1ccccc1-n1c(=O)cc(N2CCN(C(=O)c3ccco3)CC2)[nH]c1=O -0.4%, COc1ccc2[nH]cc(C(=O)CN3CCN(C(=O)c4ccco4)CC3)c2c1 -1.6%, COc1ccc(C2C(C(=O)NC(C)C)c3ccccc3C(=O)N2C)cc1OC (stereo not drawn) -8.3%, COc1ccc(C(=O)CN2C(=O)c3ccccc3C2=O)c(OC)c1C -1.2%, O=C(CC12CC3CC(CC(C3)C1)C2)NCO -2.2%, CCCCOCC(O)Cn1c(C)nc2ccccc21 (stereo not drawn) -2.3%, CN=C1SC(CC(=O)Nc2cccc(Cl)c2Cl)C(=O)N1C (stereo not drawn) 0%, COc1nc(OC)nc(N2CCCCCC2)n1 7.4%, c1cncc(-c2nc3cc(Cc4ccc5oc(-c6cccnc6)nc5c4)ccc3o2)c1 -0.1%, COCCCn1c(SCC(=O)Nc2ccc3c(c2)OCCO3)nnc1-c1ccoc1C -9.3%, Cn1cccc1Cc1nnc(SCC(=O)NCc2ccccc2)n1-c1ccc(F)cc1 1.3%, CC(C)CC(=O)Nc1ccc(-c2cn3ccsc3n2)cc1 3%
